The values that follow come from PubChem BioAssay AID1117319 (Southern Research Institute, 2015).

As usually defined, the inhibition is the drop in the measured response relative to a control, in per cent.

Where “and” joins values, the source holds several entries; their conditions need not be identical. Equal values may be shown once. In all, about 260,000 compounds went through this assay and about 1,500 (0.58%) were called active. Not shown: some 5% with an inconclusive outcome. The list is a sample of the results. Potency and affinity values are given separately. A number with no mark means an inactive call.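 The calls were made as follows: active = inhibition above a set limit at one or more doses, reproduced on every date tested; inconclusive = results disagree between test dates, or hit never tested in dose response; inactive = the rest.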

This test has as its target Virion infectivity factor (Human immunodeficiency virus type 1 group M subtype B (isolate BH10)) + Virion infectivity factor (Human immunodeficiency virus type 1 group M subtype B (isolate BRU/LAI)) + Virion infectivity factor (Human immunodeficiency virus type 1 group M subtype B (isolate PCV12)) + Virion infectivity factor (Human immunodeficiency virus type 1 group M subtype B (isolate HXB2)) + DNA dC->dU-editing enzyme APOBEC-3G (Homo sapiens) (UniProt P69720+P69721+P69722+P69723+Q9HC16). Put plainly: HIV-1 Vif–A3G interaction blockers – biochemical, TR-FRET, GST-Vif 1-94, biotin-A3G peptide, dose response retest, primary screen (AID 1117319).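 Also: Vif residues 1-94 fused to GST binding biotinylated APOBEC3G peptide 110-148; 0% = full assay without inhibitor and 100% = GST in place of GST-Vif.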 The note with it: TR-FRET GST-Vif / biotin-A3G peptide binding; active compounds read high. (In general: Time-resolved FRET reads energy transfer from a long-lived donor to a nearby acceptor.)
As for `O=C(NCc1nnnn1-c1ccc(F)c(F)c1)C(=O)c1c[nH]c2ccccc12`, the inhibition was 11.1%.
Regarding `Cc1cccc(N2CCN(C3=NC(=O)C(Cc4ccccc4)S3)CC2)c1` (stereo not drawn), the inhibition was 14.4%.
For `CCN1C(=C2C(=O)c3ccccc3C2=O)C=Cc2ccccc21` the value was 26.5%; for `O=C1C=Cc2ccccc2/C1=C/c1[nH]c(=O)[nH]c1O`, -10.7%; for `O=C1CC(NS(=O)(=O)c2cccnc2)CN1c1ccc(F)cc1` (stereo not drawn), -4.88%.
Take `N#Cc1ccccc1Sc1ccccc1C(=O)Nc1ccc(Br)cc1`: the inhibition was 5.46%.
For `Fc1ccccc1/C=C1\CCCC2=C1Nc1nnnn1C2c1ccccc1F` (stereo not drawn), the inhibition is 15.4%.
For `C(=C1/CCCC2=C1Nc1ncnn1C2c1ccccc1)/c1ccccc1` (stereo not drawn) the value was 0.53%.
For `CC1CCC/C(=C\Nc2ccc(C(=O)O)cc2)C1=O` (stereo not drawn) the value was 4.93%; for `Cc1cc(C(=O)O)ccc1N/C=C1\CCCC(C)C1=O` (stereo not drawn), 10.9%; for `CCOC(=O)c1ccc(N/C=C2/CCCC(C)C2=O)cc1` (stereo not drawn), 1.6%.
For `CC1CCC/C(=C\Nc2ccccc2C(=O)O)C1=O` (stereo not drawn) the value was 5.74%; for `Cc1ccc(C(=O)NCCc2csc(-c3cccnc3)n2)cc1`, 3.26%.
`O=C(CCC(=O)NNC(=O)c1ccc([N+](=O)[O-])cc1)NCc1ccccc1`: the inhibition is 6.94%.
Regarding `O=C(NCCO)c1cc2ccccc2cc1O`, the inhibition was 2.23% and 6.09%.
Take `CCCCCCCCSC1=CC(=O)C(OC)=C(OC)C1=O`: the inhibition is 31.4%.
With `COC1=CC(=O)C(OC)=C(OC)C1=O`, the inhibition is 5.9%.
Consider `CSCCC(NC(=O)c1ccco1)C(=O)NCCc1ccc(Cl)cc1` (stereo not drawn), for which the inhibition is -15.8%.
As for `CC(=O)c1ccccc1NS(=O)(=O)c1ccccc1Cl`, the inhibition is -6.08%.
In the case of `COC(=O)COc1ccc2c(c1)O/C(=C\c1ccco1)C2=O`, the inhibition was 24%.
In the case of `CCN(CC)C(=O)Oc1ccc2c(c1)O/C(=C\c1ccco1)C2=O` it was 12.6%; in that of `CC(C)Nc1nc2cccnc2s1`, -0.88%.
In the case of `O=C(Nc1ccc(NC(=O)c2cccs2)cc1)c1ccc2c(c1)OCCO2` it was 3.57%.
On to `COc1ccc(N2CCN(C(=O)CCc3c[nH]c4ccccc34)CC2)cc1`, for which the inhibition is 3.01%.
For the molecule `O=C(CCc1c[nH]c2ccccc12)N1CCN(c2ccc(F)cc2)CC1`, the inhibition was -3.01%.
Regarding `O=C(/C=C/c1ccccc1Cl)N(Cc1ccc(Cl)cc1)C1CCS(=O)(=O)C1` (stereo not drawn), the inhibition was 23.6%.
As to `CCC(C)c1ccccc1NC(=O)c1cccnc1` (stereo not drawn), the inhibition was -3.72%.
Take `Cc1cc(Cl)c(S(=O)(=O)N2CCCC2)cc1OCC(=O)NC1CCCCC1`: the inhibition is -1.25%.
As for `Cc1cc(Cl)c(S(=O)(=O)NC2CCCC2)cc1OCC(=O)NC1CCCCC1`, the inhibition is -2.05%.
In the case of `CC(=O)c1cccc(N(CC(=O)Nc2ccc(F)cc2F)S(C)(=O)=O)c1`, the inhibition was 7.3%.
With `O=C(NNc1cccc(Cl)n1)Nc1cccc(C(F)(F)F)c1`, the inhibition was 2.4%.
Consider `Cc1cc(C)cc(NC(=O)CSc2nnc(-c3ccccc3C)o2)c1`, for which the inhibition is 27.4%.
For `COc1cc(NC(=O)c2cccc(Cl)c2)ccc1NC(=O)c1cccs1` the value was 2.27%; for `Cc1ccsc1C(=O)C1CCCN(Cc2cn(C)nc2-c2ccccc2)C1` (stereo not drawn), -6.7%.
Take `Cc1cc(C)c(C#N)c(Oc2ccc(F)cc2)n1`: the inhibition is 18.6%.
On to `Cc1cc(C)c(C#N)c(Oc2ccc(O)cc2)n1`, for which the inhibition was 0.3%.
As to `O=C1c2ccc([N+](=O)[O-])cc2C(=O)N1CNc1ccccn1`, the inhibition is 3.96%.
With `N#CCCN(Cc1ccccc1)C(=O)c1nccnc1C(=O)O`, the inhibition was -11%.
For `O=C(N/N=C/c1cn(Cc2ccccc2)c2ccccc12)c1cccnc1` the value was -5.6%.
Regarding `O=C(N/N=C/c1cn(Cc2ccccc2)c2ccccc12)c1ccncc1`, the inhibition was 8.92%.
Regarding `Cc1ccc(S(=O)(=O)Cc2c(C)noc2C)cc1`, the inhibition is 3.86%.
For `O=CN/C=C/c1cccc(O)c1` the value was -10.2%.
For `O=C(/C=C/c1ccc(O)cc1)c1ccc(O)cc1O`, the inhibition was 9.02%.
With `Cc1cc(C)c(S(=O)(=O)N2CCCCC2)cc1N(C)S(=O)(=O)c1ccc(Cl)cc1`, the inhibition was 17.4% and -11.3%.
On to `Cc1cc(C)c(S(=O)(=O)N2CCCCC2)c(C)c1N(C)S(=O)(=O)c1ccccc1`, for which the inhibition is -2.38%.
Consider `CN(C)N1C(N)=C(C#N)C(c2ccccc2)C2=C1CCCC2=O` (stereo not drawn), for which the inhibition is 9.57%.
`Cc1ccc(C2C(C#N)=C(N)N(c3cccnc3)C3=C2C(=O)CCC3)c(C)c1` (stereo not drawn): the inhibition is -5.44%.
Regarding `CN(C)N1C(N)=C(C#N)C(c2cccnc2)C2=C1CC(C)(C)CC2=O` (stereo not drawn), the inhibition is -8.23%.
For `COc1cc(C2C(C#N)=C(N)N(N(C)C)C3=C2C(=O)CCC3)ccc1O` (stereo not drawn) the value was 3.96%.
On to `CC(C)(C)NC(=O)CSc1nc(O)cc(=O)[nH]1`, for which the inhibition was 6.41%.
Turning to `CCC1=NN(C(=O)Cc2ccc([N+](=O)[O-])cc2)C(O)(C(F)(F)F)C1` (stereo not drawn), the inhibition was 17.1%.
`CC1CN(c2ccccc2)CCN1Cc1nc(Cc2ccccc2)no1` (stereo not drawn): the inhibition was -4.62%.
As for `Cc1ccc(-c2csnn2)cc1`, the inhibition is -3.52%.
For `O=C(Nc1ccc(Cl)cc1)c1cncs1`, the inhibition is -5.16%.
Regarding `COC(=O)CSC(=S)N1CCCC(C)C1` (stereo not drawn), the inhibition is -1.45%.
Regarding `COc1ccc(Nc2c(C)cccc2C)cc1`, the inhibition was -5.1%.
With `COc1ccc(Nc2nc(OC)nc(OC)n2)cc1`, the inhibition was 2.78%.
In the case of `Cc1ccccc1-n1c(-c2ccc(Cl)cc2)cnc1SCC(=O)NC1CCS(=O)(=O)C1` (stereo not drawn) it was -0.29%; in that of `Oc1ccc(-c2cn3c(n2)SCC3)cc1`, 1.62%.
As for `Cc1ccc(-c2cn3c(n2)SCC3)cc1`, the inhibition was -0.83%.
Regarding `CC(=O)c1cccc(CN2CCN(Cc3ccc(C)cc3)C(CCO)C2)c1` (stereo not drawn), the inhibition is -2.61%.
For the molecule `COC(=O)C(C)(C)ONC(=O)Nc1ccccc1Br`, the inhibition was 23.3%.
With `CC1CCN(c2nc(-c3ccco3)c3c(c2C#N)CC(C)(C)OC3)CC1`, the inhibition is 27.3%.
For `CC1(C)Cc2c(C#N)c(N3CCN(C(=O)c4ccccc4Cl)CC3)nc(-c3ccco3)c2CS1` the value was 15%; for `COC(=O)C1=C(C)Nc2nnnn2C1c1cc(OC)ccc1OC` (stereo not drawn), -7.75%.
For `CCCCN(CC)CCNC(=O)c1nn(-c2ccc(OC)cc2)c(=O)c2c1c1ccccc1n2C` the value was 6.38%; for `CCCOc1ccccc1C1NC(=O)NC(C)=C1C(=O)OCc1ccccc1` (stereo not drawn), -9.5%.
For the molecule `CCCCOc1ccccc1C1NC(=O)NC(C)=C1C(=O)OCCOCC` (stereo not drawn), the inhibition is 2%.
For `CCc1nnc(NS(=O)(=O)c2ccc(NC(=S)Nc3ccc(F)cc3)cc2)s1`, the inhibition was -0.27%.
Take `CC[n+]1c(/C=C/C=C/N(C(C)=O)c2ccccc2)sc2ccccc21`: the inhibition is 8.36%.
Consider `CCN1/C(=C/C(C)=C/c2sc3ccccc3[n+]2CC)Sc2ccccc21`, for which the inhibition was -17.9%.
Turning to `CCN(CC)CCN=C1CCCc2ccccc2N1`, the inhibition is 0.69%.
On to `O=C(Nc1cccc(S(=O)(=O)N2CCOCC2)c1)c1cc2ccccc2o1`, for which the inhibition was -1.28%.
Turning to `CC(=O)Oc1ccc(/C=N/NS(=O)(=O)c2ccccc2)cc1`, the inhibition was -10.3%.
In the case of `Cc1ccc(S(=O)(=O)c2c(N)n(Cc3ccco3)c3nc4ccccc4nc23)cc1C` it was 5.39%; in that of `Cc1ccc(S(=O)(=O)c2c(N)n(Cc3ccco3)c3nc4ccccc4nc23)cc1`, 2.43%.
As for `Cc1ccn2c(/C=N/OCc3ccc(F)cc3)c(-c3ccc(Cl)cc3)nc2c1`, the inhibition was -1.15%.
For `CCCCN(CCCC)CC1OCc2ccccc2CO1`, the inhibition is -2.33%.
For `COc1ccc(-c2nn(-c3ccccc3)cc2CNC[C@H]2O[C@@H](n3cnc(C(N)=O)n3)[C@H](O)[C@@H]2O)cc1` the value was 12.8%; for `CCC(C)Nc1nc(C)nc2c1oc1ccccc12` (stereo not drawn), -0.82%.
In the case of `CC(=O)c1sc(=S)n(Cc2ccccc2)c1C` it was -9.02%; in that of `COc1cc2c(cc1OC)C(Cc1ccc(O)cc1)NCC2` (stereo not drawn), 16.4%; in that of `COc1cc2c(cc1O)C(Cc1ccc(O)cc1)NCC2` (stereo not drawn), -2.34%.
Regarding `CC(Oc1ccccc1F)c1nnc(SCC(=O)NCc2ccc3c(c2)OCO3)o1` (stereo not drawn), the inhibition was -7.49%.
For `COc1ccc(-n2cc(-c3ccc(Cl)cc3)[nH]c2=S)cc1` the value was -54.3%; for `O=C(c1ccc(Cl)cc1)C1CCCN(Cc2cccn2-c2ccccn2)C1` (stereo not drawn), -9.46%.
Consider `CCOc1cc(C(=S)N2CCOCC2)ccc1OC(=O)c1ccc(C)cc1`, for which the inhibition is 4.9%.
For `N#C/C(=C(/O)COc1ccc(Cl)cc1)c1nc2ccccc2s1`, the inhibition is 5.6%.
For `CCC(c1ccccc1)C(CC)c1cc(O)c(O)c(O)c1` (stereo not drawn) the value was 27.3%; for `CC(C)NCC(O)c1cc(O)cc(O)c1` (stereo not drawn), 5.35%; for `COc1ccc([C@H](C)NC[C@H](O)c2ccc(O)c(NC=O)c2)cc1`, 26%.
On to `CC(C)NCC(O)c1ccc(NS(C)(=O)=O)cc1` (stereo not drawn), for which the inhibition is 4.04%.
For `CNC[C@H](O)c1cccc(O)c1` the value was -0.43%; for `CCC(NC(C)C)C(O)c1ccc(O)c(O)c1` (stereo not drawn), -1.98%; for `CN1/C(=C\C(=O)COC(=O)c2ccccc2O)C(C)(C)c2ccccc21`, -8.33%.
On to `Cc1occc1-c1nnc(SCC(=O)Nc2ccccc2)n1C`, for which the inhibition was 1.99%.
Take `Oc1cccc(/C=N/N2CCN(c3ccccn3)CC2)c1`: the inhibition is 3.52%.
On to `CCN(CC)S(=O)(=O)c1cccc(-c2nn(-c3ccccc3)cc2/C=C(\C#N)C(=O)NCc2ccco2)c1`, for which the inhibition was -3.43%.
